Bioassay records as filed in PubChem BioAssay.
HP1b binding inh = HP1-beta chromodomain-methylated histone interaction inhibition. AlphaScreen HP1-beta / biotin-H3K9me3 peptide binding. P83916. Potency, µM (highest dose often 114 µM), for the others: at the highest dose activity change, negative = inhibition, actives largely listed as inhibitors. hit rate 0.56% among 390,000. AID 540317; note: potency is the fitted concentration of half-maximal effect; nearly all actives have a fitted effect of over 70% in size
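Compound inhibition of the preformed complex between 50 nM HP1-beta and 50 nM biotinylated H3K9me3 peptide was read by AlphaScreen. Buffer was PBS pH 7.4 with 0.01% Tween-20. Incubations ran 30 min at room temperature, with 10 ug/mL donor/acceptor beads.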
Six1-Eya2 inh = inhibitors of human Six1/Eya2 interaction; AlphaScreen GST-Six1/His-Eya2 binding, biochemical; active compounds read low; activity change, % (concentration not given with the values); hit rate 0.56% among 360,000; AID 651725; in the data active = activity change below about -65%; inconclusive = mostly about -30% to -63%; note: % is set by controls: 0 for no effect and ±100 for the full control effect
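AlphaScreen with GST-Six1 and His-Eya2 (5X mix: 250 nM and 500 nM), glutathione donor and nickel acceptor beads; buffer 50 mM Tris pH 8.0, 300 mM NaCl, 1 mM TCEP; 1 h at 37 C in the dark.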
JMJD2A Tudor inh = inhibitors of human JMJD2A Tudor domain. O75164. AlphaScreen JMJD2A-Tudor / H3K4me3 peptide binding. Potency, µM (highest dose often 114 µM), for the others: at the highest dose activity change, negative = inhibition, hits mostly inhibitors. hit rate 4.4% among 390,000. AID 504339; note: potency is the fitted concentration of half-maximal effect; % is set by controls: 0 for no effect and ±100 for the full control effect; nearly all actives have a fitted effect of over 50% in size
Target sequence (O75164 whole entry, looked up, the tested form may be a part): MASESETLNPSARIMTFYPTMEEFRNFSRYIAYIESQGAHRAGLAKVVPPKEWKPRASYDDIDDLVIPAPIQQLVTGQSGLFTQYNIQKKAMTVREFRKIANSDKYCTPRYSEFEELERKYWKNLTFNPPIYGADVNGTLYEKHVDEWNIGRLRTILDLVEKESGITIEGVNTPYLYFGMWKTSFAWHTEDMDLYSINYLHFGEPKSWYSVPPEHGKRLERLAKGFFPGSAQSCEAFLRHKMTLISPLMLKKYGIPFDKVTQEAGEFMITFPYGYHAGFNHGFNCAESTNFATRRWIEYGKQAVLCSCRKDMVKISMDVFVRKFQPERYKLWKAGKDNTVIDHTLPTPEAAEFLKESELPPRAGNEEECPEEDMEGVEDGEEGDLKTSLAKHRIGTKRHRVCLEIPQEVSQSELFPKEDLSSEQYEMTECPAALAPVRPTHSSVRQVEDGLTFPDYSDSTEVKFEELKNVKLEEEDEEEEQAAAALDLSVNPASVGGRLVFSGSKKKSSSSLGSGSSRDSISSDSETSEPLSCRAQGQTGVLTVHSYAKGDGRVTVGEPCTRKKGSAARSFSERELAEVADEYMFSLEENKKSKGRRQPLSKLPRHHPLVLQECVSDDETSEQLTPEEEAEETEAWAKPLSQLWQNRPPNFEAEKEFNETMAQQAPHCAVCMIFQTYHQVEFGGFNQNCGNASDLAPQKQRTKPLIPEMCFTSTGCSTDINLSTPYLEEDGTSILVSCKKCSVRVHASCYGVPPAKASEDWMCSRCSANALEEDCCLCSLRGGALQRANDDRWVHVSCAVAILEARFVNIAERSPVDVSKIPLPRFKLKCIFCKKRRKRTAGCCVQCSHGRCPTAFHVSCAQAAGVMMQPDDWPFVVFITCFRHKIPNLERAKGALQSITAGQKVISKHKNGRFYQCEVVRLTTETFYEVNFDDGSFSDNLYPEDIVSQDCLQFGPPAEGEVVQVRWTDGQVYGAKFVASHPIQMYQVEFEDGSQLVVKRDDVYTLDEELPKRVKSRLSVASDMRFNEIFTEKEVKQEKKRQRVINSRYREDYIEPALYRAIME
G9a inh = blocks human histone lysine methyltransferase G9a | hit rate 8.8% among 350,000 | Q96KQ7 | AID 504332 | Potency, µM (doses to about 102 µM), for the others: at the top dose activity, negative = inhibition, actives largely listed as inhibitors | G9a H3K9 monomethylation, AlphaScreen, 2 h; note: potency is the fitted concentration of half-maximal effect; % is set by controls: 0 for no effect and ±100 for the full control effect; nearly all actives have a fitted effect of over 75% in size
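Signal arises when biotinylated H3K9 peptide, once monomethylated, bridges streptavidin donor and antibody-captured acceptor beads. Enzyme at 20 nM was preincubated 15 min with test compounds; peptide 500 nM and SAM 20 uM then reacted for 2 h.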
BAZ2B block = BAZ2B (human) inhibition; AlphaScreen BAZ2B-H3K14Ac peptide displacement; Potency, µM (top dose mostly 114 µM), for inactives: at the highest dose activity change, negative = inhibition, usual class: inhibitors; hit rate 4.4% among 360,000; AID 504333; note: potency is the fitted concentration of half-maximal effect; % is set by controls: 0 for no effect and ±100 for the full control effect; nearly all actives have a fitted effect of over 60% in size
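In this displacement format the biotinylated H3(5-23) peptide acetylated at Lys14 serves as ligand at 50 nM, with BAZ2B at 50 nM in PBS pH 7.4 containing 0.01% Tween-20. Donor and acceptor beads are 10 ug/mL final.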
CtBP-E1A inh = inhibitors of CtBP/E1A interaction; AlphaScreen GST-E1A/His-CtBP binding, 1536-well; active compounds read low; hit rate 0.49% among 340,000; activity change, % (concentration not given with the values); in the data active = activity change below about -65%; inconclusive = mostly about -30% to -63%; note: % is set by controls: 0 for no effect and ±100 for the full control effect
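Protein mix (5X: 125 nM each GST-E1A, His-CtBP) was incubated with pinned compound 2 h at 37 deg C in dark, in 50 mM Tris pH 8.0 buffer with 300 mM NaCl. Glutathione donor and nickel acceptor beads followed; AlphaScreen signal read after 1 h.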
Active calls of the source: *; [ ] = remark or other dose. In the library only some 10% were active in any assay of this set; here they are far more common. Unless noted, calls come from the whole dose curve; as a rule, active = well fitted inhibition curve with a large enough effect; inconclusive = small, poorly fitted or top-dose-only effect; inactive = no such curve, though single readings can be large or run the other way.

Screening CN(C)S(=O)(=O)c1cc(NC(=O)CN2CCN(c3ccccc3)CC2)ccc1Cl returned HP1b binding inh -12.1%, Six1-Eya2 inh -4.4, JMJD2A Tudor inh -29.5%, G9a inh 14.5%[59 µM], BAZ2B block -38.9% and CtBP-E1A inh -9.9.
CN(C)CCCN(C(=O)c1ccc2c(c1)OCCO2)c1nc2cc3c(cc2s1)OCO3 was read as HP1b binding inh 16.3%, Six1-Eya2 inh -2.1, JMJD2A Tudor inh -22.9%, BAZ2B block -14.5% and CtBP-E1A inh -8.2.
Screening COc1ccc(OCCSc2nnc(CC(=O)Nc3cccc(Cl)c3Cl)n2C)cc1 returned HP1b binding inh 8.1%, Six1-Eya2 inh -5.0, JMJD2A Tudor inh inconclusive, G9a inh 3.16µM*, BAZ2B block -12.3% and CtBP-E1A inh -13.7.
COc1ccc(N2CCN(CC(=O)c3ccc(O)c(C)c3O)CC2)cc1 was read as HP1b binding inh -6.5%[57 µM], Six1-Eya2 inh -8.8, JMJD2A Tudor inh inconclusive, G9a inh 39.8µM* and BAZ2B block inconclusive.
For O=c1[nH]cnc2c1ncn2C1OC(CO)C(O)C1O (configuration not stated) the results were HP1b binding inh 3.1%, Six1-Eya2 inh 7.5, JMJD2A Tudor inh -7.6%, G9a inh 23.1%[59 µM] and CtBP-E1A inh -17.8.
`Cc1nn(C)c(C)c1CN(Cc1nc(-c2ccc(F)cc2F)oc1C)C1CC1` gave HP1b binding inh 28.2%, Six1-Eya2 inh -3.2, JMJD2A Tudor inh -17.6%, BAZ2B block inconclusive and CtBP-E1A inh -1.1.
Cc1ccc(/C=C/C(=O)OCC(=O)NCc2ccccc2)o1 was read as HP1b binding inh -10.3%, Six1-Eya2 inh -3.1, JMJD2A Tudor inh -13.1%, G9a inh 44.7µM*, BAZ2B block 1.4% and CtBP-E1A inh 0.2.
Screening O=C(CSc1nnc(-c2ccccc2)c(-c2ccccc2)n1)Nc1ncc(Cl)cc1Cl returned HP1b binding inh 8.9%, Six1-Eya2 inh 11.1, JMJD2A Tudor inh -12.7%, G9a inh 14.1µM*, BAZ2B block inconclusive and CtBP-E1A inh 0.7.
For Cc1cc(C)nc(N/N=C/c2sccc2C)n1 the results were HP1b binding inh 0.6%, Six1-Eya2 inh 4.9, JMJD2A Tudor inh 12.6µM*, G9a inh 0.5%, BAZ2B block -7.3% and CtBP-E1A inh 2.4.
For c1ncc(-c2ccoc2)c(NC2CC2)n1 the results were G9a inh 0.1%[0.501 µM].
`CN(C)c1ccc(S(=O)(=O)NCC(=O)OCC(=O)Nc2cccc(Cl)c2)cc1[N+](=O)[O-]` gave HP1b binding inh -21.0%, Six1-Eya2 inh -4.2, JMJD2A Tudor inh inconclusive, G9a inh 56.2µM*, BAZ2B block inconclusive and CtBP-E1A inh 0.6.
Cc1c2cnn(CC(=O)N3CCCCC3)c(=O)c2c(C)n1Cc1ccc(Cl)cc1 was read as HP1b binding inh 29.0%, JMJD2A Tudor inh 2.7%, G9a inh 1.7%[59 µM] and BAZ2B block 2.7%.
`COc1ccccc1Cn1[nH]nnc1=S` gave HP1b binding inh inconclusive, Six1-Eya2 inh -0.6, JMJD2A Tudor inh 15.8µM*, G9a inh 3.16µM*, BAZ2B block -29.8% and CtBP-E1A inh 0.5.
`CCC(=O)N1c2ccccc2CC1C(=O)NCc1ccc(N(C)C)cc1` (configuration not stated) gave HP1b binding inh 12.7%, JMJD2A Tudor inh -7.3%, G9a inh inconclusive and BAZ2B block -15.0%.
For CCOc1ccc(Cl)cc1CN1CCOCC1 the results were HP1b binding inh 21.8%, Six1-Eya2 inh 1.6, JMJD2A Tudor inh -10.3%, G9a inh 5.6%[12.7 µM], BAZ2B block -17.3% and CtBP-E1A inh 12.2.
Screening Cc1nc(-c2cccc(NC(=O)Nc3ccc([N+](=O)[O-])cc3)c2)no1 returned HP1b binding inh -1.5%[57 µM], JMJD2A Tudor inh inconclusive, G9a inh -35.6%[59 µM] and BAZ2B block inconclusive.
For O=C(CN1CCN(CC(=O)Nc2ccccc2Cl)CC1)Nc1ccc2c(c1)OCCO2 the results were HP1b binding inh 40.0%, Six1-Eya2 inh -6.5, JMJD2A Tudor inh 16.4%[11.4 µM], G9a inh 25.1µM*, BAZ2B block -7.7% and CtBP-E1A inh -2.4.
For CCC(CC)c1nnc(NC(=O)COc2ccc3c(c2)OCO3)s1 the results were HP1b binding inh inconclusive, Six1-Eya2 inh 4.7, JMJD2A Tudor inh inconclusive, G9a inh 8.91µM*, BAZ2B block inconclusive and CtBP-E1A inh -5.4.
O=C1CCc2cc(S(=O)(=O)Nc3cccc(B(O)O)c3)ccc2N1 was read as JMJD2A Tudor inh 3.5%.
For O=c1cc(-c2ccc(O)c(O)c2)oc2ccc3ccccc3c12 the results were HP1b binding inh -16.9%, Six1-Eya2 inh -1.7, JMJD2A Tudor inh -24.1%, G9a inh 56.2µM*, BAZ2B block inconclusive and CtBP-E1A inh -0.4.
`COc1cccc(/C=N/n2c(-c3cccs3)n[nH]c2=S)c1` gave HP1b binding inh -3.0%, Six1-Eya2 inh -10.3, JMJD2A Tudor inh 50.1µM*, G9a inh inconclusive, BAZ2B block inconclusive and CtBP-E1A inh -10.1.
Screening CCCc1nnc(NC(=O)Cc2coc3cc(C)cc(C)c23)s1 returned HP1b binding inh 11.6%, JMJD2A Tudor inh -23.3%, G9a inh 3.8%[59 µM] and BAZ2B block -2.7%.
For NC(=S)N/N=C/c1ccc(-n2nncc2-c2ccc(Cl)cc2)cc1 the results were HP1b binding inh -9.2%, Six1-Eya2 inh -25.9, JMJD2A Tudor inh inconclusive, G9a inh 44.7µM*, BAZ2B block inconclusive and CtBP-E1A inh -10.4.
Cc1cccc(OCc2nc(C#N)c(N3CCCC3)o2)c1 was read as HP1b binding inh inconclusive, Six1-Eya2 inh -16.9, JMJD2A Tudor inh -35.4%, BAZ2B block 39.8µM* and CtBP-E1A inh inconclusive.
O=C(CSc1nnc2scc(-c3ccccc3)n12)N1CCCc2ccccc21 was read as HP1b binding inh 24.1%, Six1-Eya2 inh -0.7, JMJD2A Tudor inh -16.2%, G9a inh 3.8%[12.7 µM], BAZ2B block -27.5% and CtBP-E1A inh 2.9.
CCc1nn2c(=O)c(S(=O)(=O)Nc3ccc(Br)cc3F)c(C)nc2s1 was read as HP1b binding inh 25.6%, JMJD2A Tudor inh 0.7%, G9a inh -5.1%[59 µM] and BAZ2B block -1.6%.
For COc1cccc(NC(=O)c2oc3ccccc3c2NC(=O)c2ccccc2C)c1 the results were HP1b binding inh 36.7%, JMJD2A Tudor inh -10.6%, G9a inh -17.9%[59 µM] and BAZ2B block -13.1%.
